From PubChem BioAssay (EPA / NIEHS) come the findings set out here.

Structures are written as SMILES. Calls of active or inactive are those of the source. How the source made its calls: active means hit-call score of the fitted dose curve at least 0.9, where 1 is the maximum; inactive means score below 0.9.

A short description of this assay: BSK_hDFCGF_SRB: Viability Assessment in the BioMAP Diversity Plus: hDFCGF Assay (AID 2283061). The note with it: primary human foreskin fibroblasts. The protocol: BSK_hDFCGF is a cell-based, multiplexed-readout assay that uses foreskin fibroblast, a human skin primary cell, with measurements taken at 24 hours after chemical dosing in a 96-well plate.BSK_hDFCGF_SRB is an assay component measured in the BSK_hDFCGF assay. It measures 0.1% sulforhodamine related to cell death using Sulforhodamine staining technology.Data from the assay component BSK_hDFCGF_SRB was analyzed into 1 assay endpoint. This assay endpoint, BSK_hDFCGF_SRB, was analyzed with bidirectional fitting relative to DMSO as the negative control and baseline of activity. Using a type of viability reporter, gain or loss-of-signal activity can be used to understand changes in the signaling. Furthermore, this assay endpoint can be referred to as a primary readout, because this assay has produced multiple assay endpoints where this one serves a signaling function. To generalize the intended target to other relatable targets, this assay endpoint is annotated to the cell morphology intended target family, where the subfamily is cell conformation.
The levels of cell surface (or secreted, indicated by the prefix "s") biomarker endpoints were measured by ELISA. Overt cytotoxicity to cells in confluent adherent cultures (all systems other than the BT system) was assessed by measuring total protein levels using sulforhodamine B (SRB) staining in parallel cultures at the time of biomarker measurements, indicated as SRB endpoints. For proliferation assays for adherent cell types, individual cell types are cultured at sub-confluence and relative cell numbers quantified by SRB staining at time points optimized for each system (48 h: 3C and CASM3C systems; 72 h: BT and HDF3CGF systems; 96 h: SAg system). SRB was performed by staining cells with 0.1% SRB after fixation with 10% TCA and reading wells at 560 nm.Viability and proliferation of PBMC (T cells) was quantified by Alamar Blue reduction for the SAg and BT systems. For PBMC viability (referred to as PBMC Cytotoxicity within the assay endpoint names), cells were plated (75,000/well in a 96-well plate) and then chemical samples added for 1 h before addition of activators, SEB and TSST-1 (20 ng/mL final concentration each). Cells were incubated for 90 h. Then, Alamar Blue (20 uL/well) (Invitrogen, Cat DAL1100) was added for 6 h, and the plates were read with a fluorescence microplate reader at 546/580 nm (excitation/emission). For PBMC proliferation, cells were plated and activated as above but incubated for only 16 h prior to addition of Alamar Blue. Plates were read after 6 h.
With `O=[N+]([O-])c1cccc2ccccc12`, the result was inactive. The same measure, in the same setting: next, `N#Cc1cccnc1`: “inactive”. As to `CCCCCCCCCCCCN(C)C`, the result was inactive.

Turning to `CCOP(=S)(OCC)OP(=S)(OCC)OCC`, the result was inactive.

Turning to `O=S(=O)(c1ccc(Cl)cc1)c1cc(Cl)c(Cl)cc1Cl`, the outcome was inactive. Still for that read-out and setting: the entry for `CC(C=O)Cc1ccc2c(c1)OCO2` (stereo not given) is “inactive”; for `OC(Cc1ccccc1Cl)(Cn1[nH]cnc1=S)C1(Cl)CC1` (stereo not given) it is “inactive”.

Take `Cc1ccccc1OP(=O)(Oc1ccccc1)Oc1ccccc1`: the AC50 (in general, the midpoint of the concentration-response curve, whichever way the signal moves) is 29.2 µM (active). Regarding `Cc1cc(Cl)ccc1N`, the result was inactive. Take `O=S(=O)(C(Cl)(Cl)Cl)C(Cl)(Cl)Cl`: the AC50 was 1.52 µM (active). Regarding `N#CCCC(Br)(C#N)CBr` (stereo not given), the AC50 is 7.68 µM (active). Take `Clc1cccc(Cl)c1`: the result was inactive.

As to `OCCN(CCO)CCO`, the result was inactive.

For `COCC(=O)N(c1c(C)cccc1C)[C@H](C)C(=O)OC`, the result was inactive.

For the compound `O=C(Cc1ccccc1)OCCc1ccccc1`, the outcome was inactive. Regarding `C#CCOC(=O)/C=C(C)/C=C/CC(C)CCCC(C)C` (stereo not given), the result was inactive. For `CC(C)(C)c1cc([N+](=O)[O-])cc(C(C)(C)C)c1O`, the outcome was inactive. On to `NC(=O)CCl`, for which the result was inactive. Turning to `COc1ccccc1N`, the result was inactive. Consider `CC(C)O.CC(C)O.OCCN(CCO)CCO.OCCN(CCO)CCO.[Ti]`, for which the outcome was inactive. As for `CCC(C)(C#N)N=NC(C)(C#N)CC` (stereo not given), the outcome was inactive. For `Cc1cc(C)cc(C)c1`, the result was inactive.

For `CCCCCCCCCCCCc1cccc(S(=O)(=O)O)c1`, the AC50 was 18.1 µM (active). For `C[C@]12CC[C@@H](O)C[C@@H]1CC[C@@H]1[C@@H]2CC[C@]2(C)C(=O)CC[C@@H]12`, the outcome was inactive.

Take `CCOP(=O)(OCC)SCCSCC`: the result was inactive. The same measure, in the same setting: the entry for `Oc1c(Br)cc(Br)cc1Br` is “inactive”; for `CCCCOC(=O)COC(=O)c1ccccc1C(=O)OCCCC` it is “inactive”; for `OCCCCO` it is “inactive”. As for `Oc1cc(Cl)c(Cl)cc1Cl`, the concentration at half-maximal activity (AC50) was 31.8 µM (active). `CC(C)(COCC1CO1)COCC1CO1` (stereo not given): the outcome was inactive. On the same count and under the same terms, the entry for `Cc1cc(Cl)ccc1OC(C)C(=O)O` (stereo not given) is “inactive”. On to `Cc1cc(C(C)(C)c2ccc(O)c(C)c2)ccc1O`, for which the AC50 is 16.1 µM (active). With `Nc1ccc(N)cc1`, the outcome was inactive. The same measure, in the same setting: the entry for `CCOP(=S)(OCC)SCS(=O)(=O)C(C)(C)C` is “inactive”. Turning to `CC(C)N(C(=O)CCl)c1ccccc1`, the AC50 was 3.03 µM (active). Turning to `CCOP(=O)(OCC)OC(=CCl)c1ccc(Cl)cc1Cl`, the AC50 was 30.8 µM (active). On to `Clc1cccc(Cl)c1Cl`, for which the result was inactive. For `CCN(CC)C(=O)C(Cl)=C(C)OP(=O)(OC)OC`, the outcome was inactive.

Take `O=C(N[C@H]1CN2CCC1CC2)c1ccc2c(c1)OCCO2`: the result was inactive. For `Oc1cccc(-c2ccccc2)c1`, the AC50 is 30.7 µM (active).
